About 8,600 (12%) of roughly 69,000 compounds showed an effect of 50% or more. Shown is part of a subset that was picked to be rich in strong results.

The test concerns Plasmodium berghei. Nature of the test: Screen against P. berghei liver stage (PbLuc), transformed with Luciferase, at 10uM. In kind it is functional, HepG2. As to conditions: tested at 10 uM.
Take `O=C(Cc1ccccn1)N1CCN(C(=O)CC2CCCCC2)CC1`: the INHIBITION is reported as 13.6%.

On to `Cc1cccc(C)c1OCCNC(=O)CN1CCN(C)CC1C` (stereo not drawn), for which the INHIBITION is -17.7%.

`OCC1CCCCN1c1ccc(-c2nc(-c3ccccc3F)no2)cn1` (stereo not drawn): the INHIBITION is reported as 91.8%.

As for `CN(Cc1ccco1)C(=O)CN1CCCC1c1cccs1` (stereo not drawn), the INHIBITION turned out to be 62.3%.

For the molecule `OC1(CN2CCCCC2)CCN(c2cccc(C(F)(F)F)n2)C1` (stereo not drawn), the INHIBITION is given as 46.7%.

On to `FC(F)C(F)(F)COCc1ncnn1-c1ccc2c(c1)OCO2`, for which the INHIBITION amounted to -98.6%.

Consider `CC(C)CN1CC(C(=O)NCc2cccnc2-n2cccn2)CC1=O` (stereo not drawn), for which the INHIBITION is on record as 19.5%.

Take `Cc1noc(C(C)N2CCN(CCOCC(F)(F)F)CC2)n1` (stereo not drawn): the INHIBITION is reported as 12.85%.

Consider `O=C(CS(=O)(=O)C1CCCC1)NC(c1ccc(F)cc1)C1CC1` (stereo not drawn), for which the INHIBITION is recorded as -32.6%.

Consider `CC(C)n1nc(CN2CCOCC2)c2c1CN(C(=O)c1ccno1)C2`, for which the INHIBITION amounted to 62.3%.

With `COc1ccccc1CNc1ncnc2c1NC(=O)CN2`, the INHIBITION turned out to be -79.3%.

With `COC(=O)c1ccccc1C(=O)N(CCN(C)C)Cc1sccc1C`, the INHIBITION is on record as 8.03%.

In the case of `CCN(C)c1ncnc2c1CCN(C(=O)c1ccsc1)CC2`, the INHIBITION turned out to be 14.9%.

`Cc1cccc(OC2(C(=O)O)CCN(C(=O)CCc3ccco3)CC2)c1`: the INHIBITION is 16.6%.

On to `CN1C[C@H](O)[C@]2(CCN(C(=O)COc3ccccc3)C2)S1(=O)=O`, for which the INHIBITION is recorded as 9.36%.

As to `Cc1cc(C(=O)N2CC[C@]3(C[C@@H](OCc4ccccn4)CO3)C2)c(C)o1`, the INHIBITION stood at 43.9%.

Regarding `COc1ccc(OC)c(C(O)CNC(=O)Nc2ccc(F)cc2F)c1` (stereo not drawn), the INHIBITION is on record as -27%.

For the molecule `N#Cc1ccnc(SCC2CN=C(N3CCOCC3)S2)c1` (stereo not drawn), the INHIBITION is 52.6%.

For `Cc1cc(CNC(=O)Cc2cccs2)ccc1S(C)(=O)=O`, the INHIBITION is -3.68%.

Consider `O=C(NCC1CCOCC1)[C@H]1C[C@@H]2CCN(Cc3ccncc3)C[C@@H]2O1`, for which the INHIBITION was 10%.

For `Cc1ccoc1C(=O)NCc1ccnc(OCC(F)(F)F)c1`, the INHIBITION is given as -23.593%.

As for `CCN1CCN(C(=O)NCc2cccnc2-n2cccn2)CC1`, the INHIBITION is listed as 33.8%.

For the molecule `CSc1ccccc1C(=O)N1CCN(C)C2(CCC(=O)N(C)CC2)C1` (stereo not drawn), the INHIBITION was determined as 46.7%.

For the molecule `CCc1ccc2c(c1)C(CCNC(=O)CCc1ccsc1)C(=O)N2` (stereo not drawn), the INHIBITION worked out at 26.7%.

Turning to `Cc1cnn(CC2CCCCN2c2ncnc3ccccc23)c1` (stereo not drawn), the INHIBITION was -34.6%.

As to `Cn1c(=O)c2sccc2n(CC(=O)Nc2cccc(Cl)c2)c1=O`, the INHIBITION is given as -25.5%.

Turning to `CN1CCOC(CNCCOc2cccc(C#N)c2)C1` (stereo not drawn), the INHIBITION turned out to be 66.7%.

In the case of `Cn1c(CN2CCCc3cc(F)cc(F)c32)cc(=O)n(C)c1=O`, the INHIBITION is given as 12.8%.

Regarding `Cc1noc(C)c1CN(C)CC(=O)Nc1ccnn1C(C)C1CC1` (stereo not drawn), the INHIBITION stood at -72.5%.

Take `Cc1cccn2c(CNC(C)CCc3ccc(O)cc3)cnc12` (stereo not drawn): the INHIBITION is reported as 65.8%.

`CNC(=O)CS(=O)(=O)Cc1coc(-c2cccc(F)c2)n1`: the INHIBITION was -11.3%.

With `COCCN1CCO[C@@H]2CN(C(=O)Cc3ccccc3)CC[C@@H]2C1`, the INHIBITION was found to be 18.5%.

Regarding `O=C(c1ccco1)N1CCCC2(CN(Cc3ccsc3)CCO2)C1` (stereo not drawn), the INHIBITION came to 76.5%.

Source of the values: ChEMBL document CHEMBL4513216, “Probing the Open Global Health Chemical Diversity Library for Multistage-Active Starting Points for Next-Generation Antimalarials” (ACS Infect Dis, 2020).
